Assay results reported in ChEMBL document CHEMBL1961873, “Compounds: GSK PKIS; Assays: Nanosyn kinase panel” (2012).

How the values were obtained:
[1] = target: Rho-associated protein kinase 1 (Homo sapiens) (UniProt Q13464); conditions: at 1 µM;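 also: reported values are mean percent inhibition of ROCK1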
[2] = target: Rho-associated protein kinase 2 (Homo sapiens) (UniProt O75116); conditions: at 0.1 µM
[3] = target: Rho-associated protein kinase 2 (Homo sapiens) (UniProt O75116); conditions: at 1 µM
[4] = target: Ribosomal protein S6 kinase alpha-1 (Homo sapiens) (UniProt Q15418); conditions: at 0.1 µM
Sequence of Ribosomal protein S6 kinase alpha-1 (Homo sapiens) (Q15418 whole entry): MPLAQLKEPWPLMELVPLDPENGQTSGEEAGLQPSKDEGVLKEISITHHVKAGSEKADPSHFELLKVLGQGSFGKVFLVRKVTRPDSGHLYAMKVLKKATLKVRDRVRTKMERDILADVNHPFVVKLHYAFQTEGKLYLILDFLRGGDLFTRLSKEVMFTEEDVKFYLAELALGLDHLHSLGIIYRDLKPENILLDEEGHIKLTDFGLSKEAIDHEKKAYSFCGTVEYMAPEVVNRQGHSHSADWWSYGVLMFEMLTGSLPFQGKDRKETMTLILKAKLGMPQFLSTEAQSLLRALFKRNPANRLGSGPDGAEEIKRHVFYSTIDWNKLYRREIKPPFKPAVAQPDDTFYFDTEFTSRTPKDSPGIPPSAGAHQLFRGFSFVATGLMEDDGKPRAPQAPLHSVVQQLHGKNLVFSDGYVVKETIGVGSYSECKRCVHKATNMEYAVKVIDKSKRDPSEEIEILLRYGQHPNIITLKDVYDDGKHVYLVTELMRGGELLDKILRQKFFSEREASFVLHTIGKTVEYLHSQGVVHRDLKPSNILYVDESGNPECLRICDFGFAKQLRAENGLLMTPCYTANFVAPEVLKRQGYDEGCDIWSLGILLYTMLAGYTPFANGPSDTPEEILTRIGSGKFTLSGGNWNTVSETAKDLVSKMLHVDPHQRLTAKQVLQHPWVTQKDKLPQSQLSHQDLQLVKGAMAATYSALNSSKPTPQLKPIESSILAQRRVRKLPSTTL

[5] = target: Ribosomal protein S6 kinase alpha-1 (Homo sapiens) (UniProt Q15418); conditions: at 1 µM
[6] = target: Ribosomal protein S6 kinase alpha-3 (Homo sapiens) (UniProt P51812); conditions: at 0.1 µM
[7] = target: Ribosomal protein S6 kinase alpha-3 (Homo sapiens) (UniProt P51812); conditions: at 1 µM
[8] = target: Ribosomal protein S6 kinase alpha-2 (Homo sapiens) (UniProt Q15349); conditions: at 0.1 µM
Sequence of Ribosomal protein S6 kinase alpha-2 (Homo sapiens) (Q15349 whole entry): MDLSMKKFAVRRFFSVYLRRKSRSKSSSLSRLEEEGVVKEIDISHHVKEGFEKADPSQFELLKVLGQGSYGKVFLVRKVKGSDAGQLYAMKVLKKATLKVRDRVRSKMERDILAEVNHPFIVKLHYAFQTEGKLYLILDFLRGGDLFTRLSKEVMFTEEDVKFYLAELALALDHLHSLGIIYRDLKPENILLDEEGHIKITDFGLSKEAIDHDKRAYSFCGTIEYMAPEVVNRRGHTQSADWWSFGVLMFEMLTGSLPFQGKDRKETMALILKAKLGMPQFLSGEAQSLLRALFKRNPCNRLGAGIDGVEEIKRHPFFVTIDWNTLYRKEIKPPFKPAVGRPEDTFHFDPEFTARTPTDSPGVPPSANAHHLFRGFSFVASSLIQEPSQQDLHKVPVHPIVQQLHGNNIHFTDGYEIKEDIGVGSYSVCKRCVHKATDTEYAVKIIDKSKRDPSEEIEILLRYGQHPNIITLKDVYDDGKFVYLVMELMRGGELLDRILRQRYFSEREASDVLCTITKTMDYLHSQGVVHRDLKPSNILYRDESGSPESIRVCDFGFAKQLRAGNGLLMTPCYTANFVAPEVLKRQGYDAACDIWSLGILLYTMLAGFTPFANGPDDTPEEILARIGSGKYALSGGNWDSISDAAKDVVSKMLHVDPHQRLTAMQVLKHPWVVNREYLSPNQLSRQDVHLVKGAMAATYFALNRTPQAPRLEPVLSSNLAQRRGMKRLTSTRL

[9] = target: Ribosomal protein S6 kinase alpha-2 (Homo sapiens) (UniProt Q15349); conditions: at 1 µM
[10] = target: Ribosomal protein S6 kinase alpha-6 (Homo sapiens) (UniProt Q9UK32); conditions: at 0.1 µM;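 also: reported value is the mean inhibition of RSK4, from the GSK PKIS kinase inhibitor screen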
Sequence of Ribosomal protein S6 kinase alpha-6 (Homo sapiens) (Q9UK32 whole entry): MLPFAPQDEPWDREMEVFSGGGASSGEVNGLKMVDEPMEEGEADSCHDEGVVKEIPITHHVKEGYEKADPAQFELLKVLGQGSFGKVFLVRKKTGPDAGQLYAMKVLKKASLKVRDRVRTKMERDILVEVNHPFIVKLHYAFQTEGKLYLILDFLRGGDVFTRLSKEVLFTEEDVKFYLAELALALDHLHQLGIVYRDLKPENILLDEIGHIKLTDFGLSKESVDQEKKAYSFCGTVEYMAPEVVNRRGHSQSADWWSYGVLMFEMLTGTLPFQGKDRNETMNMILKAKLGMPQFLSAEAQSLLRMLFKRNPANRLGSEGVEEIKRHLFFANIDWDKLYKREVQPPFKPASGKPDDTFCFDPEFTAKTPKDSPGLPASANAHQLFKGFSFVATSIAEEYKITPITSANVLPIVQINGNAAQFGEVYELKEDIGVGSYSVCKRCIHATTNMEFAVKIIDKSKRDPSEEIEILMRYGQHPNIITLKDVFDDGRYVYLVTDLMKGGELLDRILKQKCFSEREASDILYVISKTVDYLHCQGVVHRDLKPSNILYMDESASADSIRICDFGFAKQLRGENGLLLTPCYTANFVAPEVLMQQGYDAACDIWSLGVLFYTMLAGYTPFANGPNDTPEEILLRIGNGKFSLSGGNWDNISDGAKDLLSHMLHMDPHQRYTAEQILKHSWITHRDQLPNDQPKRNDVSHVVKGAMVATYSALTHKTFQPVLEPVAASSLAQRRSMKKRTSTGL

Sequence of Rho-associated protein kinase 2 (Homo sapiens) (O75116 whole entry, looked up): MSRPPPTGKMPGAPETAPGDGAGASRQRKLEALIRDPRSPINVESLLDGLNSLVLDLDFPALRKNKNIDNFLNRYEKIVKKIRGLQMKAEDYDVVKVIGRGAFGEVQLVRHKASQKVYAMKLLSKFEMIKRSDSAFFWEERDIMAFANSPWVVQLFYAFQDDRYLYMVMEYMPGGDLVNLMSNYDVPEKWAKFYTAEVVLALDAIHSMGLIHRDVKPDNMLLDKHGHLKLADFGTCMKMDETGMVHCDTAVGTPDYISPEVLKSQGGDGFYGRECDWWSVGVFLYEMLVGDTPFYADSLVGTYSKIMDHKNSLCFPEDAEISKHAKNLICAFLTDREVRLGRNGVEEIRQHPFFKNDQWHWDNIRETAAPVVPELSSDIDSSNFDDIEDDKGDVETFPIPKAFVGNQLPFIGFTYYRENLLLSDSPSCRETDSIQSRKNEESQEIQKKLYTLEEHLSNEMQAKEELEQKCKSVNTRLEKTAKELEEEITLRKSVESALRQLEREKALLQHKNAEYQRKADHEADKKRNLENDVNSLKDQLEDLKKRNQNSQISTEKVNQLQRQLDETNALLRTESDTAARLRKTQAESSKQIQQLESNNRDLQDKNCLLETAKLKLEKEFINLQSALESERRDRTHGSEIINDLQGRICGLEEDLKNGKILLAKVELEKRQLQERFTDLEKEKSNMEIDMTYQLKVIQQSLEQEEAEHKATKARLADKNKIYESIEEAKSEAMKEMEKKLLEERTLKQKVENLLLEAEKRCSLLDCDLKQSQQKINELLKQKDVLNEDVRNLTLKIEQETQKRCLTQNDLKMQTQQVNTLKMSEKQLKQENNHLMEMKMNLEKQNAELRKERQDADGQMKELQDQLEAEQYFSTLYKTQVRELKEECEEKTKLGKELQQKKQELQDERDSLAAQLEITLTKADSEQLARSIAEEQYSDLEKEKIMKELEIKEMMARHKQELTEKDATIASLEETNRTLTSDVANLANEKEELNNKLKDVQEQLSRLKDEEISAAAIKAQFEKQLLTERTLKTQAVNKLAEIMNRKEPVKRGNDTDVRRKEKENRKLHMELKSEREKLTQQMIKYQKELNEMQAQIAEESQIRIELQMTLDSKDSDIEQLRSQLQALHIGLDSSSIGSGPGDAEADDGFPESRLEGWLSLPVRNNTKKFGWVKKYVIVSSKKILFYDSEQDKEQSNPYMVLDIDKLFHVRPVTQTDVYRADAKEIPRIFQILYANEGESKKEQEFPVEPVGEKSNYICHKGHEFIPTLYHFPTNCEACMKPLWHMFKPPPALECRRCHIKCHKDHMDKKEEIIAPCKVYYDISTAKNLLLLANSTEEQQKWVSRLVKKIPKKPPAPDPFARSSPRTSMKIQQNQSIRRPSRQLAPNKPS
Sequence of Rho-associated protein kinase 1 (Homo sapiens) (Q13464 2-1354 limits assumed): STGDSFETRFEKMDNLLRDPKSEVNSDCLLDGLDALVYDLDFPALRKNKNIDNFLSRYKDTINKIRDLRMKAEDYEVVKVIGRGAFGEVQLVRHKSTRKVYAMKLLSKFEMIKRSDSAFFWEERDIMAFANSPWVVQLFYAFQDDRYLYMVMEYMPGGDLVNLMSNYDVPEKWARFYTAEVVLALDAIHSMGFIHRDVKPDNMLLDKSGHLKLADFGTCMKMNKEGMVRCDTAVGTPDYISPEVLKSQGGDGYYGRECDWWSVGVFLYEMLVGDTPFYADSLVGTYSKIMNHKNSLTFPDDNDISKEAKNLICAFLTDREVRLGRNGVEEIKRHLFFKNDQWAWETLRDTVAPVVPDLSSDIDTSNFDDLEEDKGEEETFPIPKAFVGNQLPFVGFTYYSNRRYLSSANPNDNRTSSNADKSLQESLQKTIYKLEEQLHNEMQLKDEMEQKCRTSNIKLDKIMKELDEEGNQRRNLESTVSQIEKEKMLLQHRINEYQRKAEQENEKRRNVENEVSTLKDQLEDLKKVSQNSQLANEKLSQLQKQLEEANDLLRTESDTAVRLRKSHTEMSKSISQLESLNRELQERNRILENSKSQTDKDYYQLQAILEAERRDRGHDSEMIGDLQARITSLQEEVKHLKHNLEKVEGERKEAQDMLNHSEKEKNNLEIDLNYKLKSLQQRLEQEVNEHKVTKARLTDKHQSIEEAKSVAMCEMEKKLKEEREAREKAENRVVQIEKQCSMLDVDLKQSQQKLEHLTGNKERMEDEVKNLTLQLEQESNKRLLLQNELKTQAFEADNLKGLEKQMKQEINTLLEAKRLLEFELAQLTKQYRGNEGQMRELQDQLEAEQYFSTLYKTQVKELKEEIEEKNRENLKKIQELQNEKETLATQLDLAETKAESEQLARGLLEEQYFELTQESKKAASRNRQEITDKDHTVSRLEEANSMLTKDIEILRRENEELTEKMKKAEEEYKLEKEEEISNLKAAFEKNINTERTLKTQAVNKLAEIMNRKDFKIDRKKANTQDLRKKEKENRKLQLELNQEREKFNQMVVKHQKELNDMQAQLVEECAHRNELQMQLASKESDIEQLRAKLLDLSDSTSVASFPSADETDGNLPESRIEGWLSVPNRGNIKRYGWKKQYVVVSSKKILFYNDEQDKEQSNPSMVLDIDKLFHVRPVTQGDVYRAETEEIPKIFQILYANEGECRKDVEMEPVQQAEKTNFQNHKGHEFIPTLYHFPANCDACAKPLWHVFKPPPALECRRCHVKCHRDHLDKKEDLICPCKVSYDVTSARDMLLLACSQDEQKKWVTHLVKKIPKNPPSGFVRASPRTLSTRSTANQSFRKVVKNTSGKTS

SMILES	inhibition [1] [%]	inhibition [2] [%]	inhibition [3] [%]	inhibition [4] [%]	inhibition [5] [%]	inhibition [6] [%]	inhibition [7] [%]	inhibition [8] [%]	inhibition [9] [%]	inhibition [10] [%]
CCCNc1cccc(-n2ncc3c(N/N=C/c4ccncc4)ncnc32)c1	13.7	4.97	28.1	1.36	4.72	1.62	4.75	-0.01	2.43	0.53
CCS(=O)(=O)c1ccc(OC)c(Nc2ncc(-c3cccc(F)c3)o2)c1	2.95	3.63	3.95	2.84	6.08	1.12	13.6	4.07	5.22	2.2
CS(=O)(=O)CCNCc1ccc(-c2ccc3ncnc(Nc4ccc(OCc5cccc(C(F)(F)F)c5)cc4)c3c2)o1	3.01	2.07	3.5	0.96	2.45	-0.35	3.53	1.21	2.69	0.05
NS(=O)(=O)c1ccc(N/N=C2\C(=O)Nc3cccc(CCc4ccncc4)c32)cc1	1.51	0.96	1.68	2.2	1.84	2.02	2.03	2.79	7.37	3.11
CS(=O)(=O)CCNCc1ccoc1-c1ccc2ncnc(Nc3ccc(OCc4ccccc4)cc3)c2c1	-0.69	-1.1	0.07	0.19	-0.1	-0.27	-0.04	1.27	1.14	-0.31
Cc1nnc(-c2cccc(-c3ccc(C(=O)NCC4CC4)cc3)c2)o1	2.23	3.74	6.19	2.8	4.92	1.25	1.76	3.01	2.85	2.12
COc1ccccc1-c1cc(/C=C2\C(=O)Nc3ncc(Br)cc32)cc(Br)c1O	2.31	1.89	2.15	0.44	0.08	0.16	1.15	1.52	3.85	-0.23
Cn1c(-c2nonc2N)nc2cnccc21	52.4	20	67.5	9.65	44.8	3.58	23	8.32	41.4	2.49
Cc1c2ccc(N(C)c3ccnc(Nc4cccc(S(N)(=O)=O)c4)n3)cc2nn1C	1.97	2.24	2.37	2	3.33	1.97	3.86	3.56	5.15	2.42
CCOc1ccc2c(-c3ccnc(Nc4cc(OC)cc(C(F)(F)F)c4)n3)cnn2n1	-0.21	0.14	-0.36	-0.43	-1.47	-0.09	-1.49	0.44	0.33	1.36
COc1cc(N2CCN(C(C)C)CC2)ccc1Nc1nc(Nc2cccc(F)c2C(=O)O)c2cc[nH]c2n1	2.22	2.05	5.77	4.06	16	2.18	11.6	0.99	5.21	2.17
COc1cc(Nc2ncc(-c3ccccc3)o2)cc(OC)c1	2.6	3.77	-3.98	1.54	1.99	1.01	2.61	1.71	3.57	0.85
COc1cccc(-n2ncc3c(N/N=C/c4ccc(C(=O)NCCN(C)C)cc4)ncnc32)c1	7.32	5.29	9.45	1.48	6.32	0.89	5.65	1.89	8.18	2.38
CC1=C(C(=O)Nc2ccc3[nH]nc(C)c3c2)C(c2ccc(C(F)(F)F)cc2)CC(=O)N1 (stereo not given)	89.8	70.3	83.8	2.72	11.3	1.64	17.2	1.77	9.89	3.48
O=C1Nc2ccccc2/C1=C1\CCc2cc(O)ccc21	2.49	2.95	3.95	5.76	28.4	4.82	27	9.8	42.1	7.24
CNC(=O)c1cncc(/C=C/c2ccccc2C)c1	1.27	4.29	8.78	2.39	4.99	2.14	3.84	0.87	2.74	0.45
